# Assay results published in PubChem BioAssay (NCATS).
# Inconclusive results are not listed. Calls of active or inactive are those of the source. The call rests on the fitted dose curve; in most records, active means well fitted inhibition curve with a large enough effect; inconclusive means small, poorly fitted or top-dose-only effect, or effect the other way; inactive means no such curve, though single readings can be large or run the other way.
# Assay: Quantitative high throughput screen for delayed death inhibitors of the malarial parasite plastid, 96 hour incubation (AID 488745); further: nearly all actives have a fitted effect of over 70% in size
# Conditions: Plasmodium falciparum growth; series mostly up to 28.7 µM; activity change, negative = inhibition: at the top concentration
# Excerpt: NIH Molecular Libraries Probe Production Network [MLPCN]
# NIH Chemical Genomics Center [NCGC]
# Assay Provider: David Fidock and Eric Ekland, Columbia University
# The goal of this screen is to discover new antimalarial compounds that act by inhibiting the development of the apicoplast in the malarial parasite Plasmodium falciparum. The biochemical processes that make this organelle essential for erythrocytic stage parasites are not well understood. However, antibiotics such as azithromycin and tetracycline, which target the apicoplast translational machinery, have a potent antimalarial effect.
# We have developed a cell-based assay that measures parasite growth based on the expression of an integrated copy of a firefly luciferase reporter. To detect small molecules that cause this 'delayed death' phenotype, erythrocytes infected with the luciferase-expressing parasites were incubated with compounds for either one or two generations, corresponding to 48 and 96 hours, respectively. Compounds that inhibit parasite growth in the second generation, but not the first, should be enriched in antimalarials that target the apicoplast. Growth inhibition is detected by a decrease in luciferase activity
# Four microliters of culture medium (RPMI 1640 with 0.5% w/v Albumax (GIBCO), 24 mM sodium bicarbonate and 10 ug/mL gentamycin) were dispensed by a Multi-drop Combi into white solid 1536-well plates (Grenier) and 23 nL compound was added by a pin tool. Four microliters of infected erythrocytes (2% hematocrit, 0.1% parasitemia final concentration) in culture medium were dispensed and the plates incubated for 96 hours at 37 C in 5% CO2. Two microliters of luciferase detection reagent was added and luminescence was detected by a ViewLux (PerkinElmer) reader
# On the % scale 0 is the no-effect control and ±100 the full control effect; potency means the concentration at half of the fitted maximal effect.
Structure (SMILES),"activity change, negative = inhibition",Potency
CCc1c(C(=O)OC)ncc2[nH]c3cc(OC)c(OC)cc3c12,-2.46% (inactive),
COC(=O)C(N)CCCN=C(N)N[N+](=O)[O-] (stereo not given),-0.246% (inactive),
C[C@]12CC[C@H](O)CC1=CCC1C2CC[C@]2(C)C(=O)CC[C@@H]12 (stereo not given in full),-16% (inactive),
CCCN1CCCC(c2cccc(O)c2)C1 (stereo not given),5.36% (inactive),
CC(C)[C@@]1(NC(=O)[C@@H]2C[C@@H]3c4cccc5[nH]cc(c45)C[C@H]3N(C)C2)O[C@@]2(O)C3CCCN3C(=O)[C@H](Cc3ccccc3)N2C1=O (stereo not given in full),,1470 nM (active)
N#CC(=Cc1ccc(O)c(O)c1)C(N)=S,-26.8% (inactive),
COc1ccc2c(c1O)-c1cccc3c1C(C2)N(C)CC3 (stereo not given),-92% (inactive),
CCCN1CCC[C@@H](c2cccc(C#N)c2)C1,-4.31% (inactive),
NCC#Cc1ccccc1,-4.99% (inactive),
CCCC[N+]1(C)C2CC(OC(=O)C(CO)c3ccccc3)CC1C1OC12 (stereo not given),-4.86% (inactive),
CN1CCC23CCCC[C@H]2C1Cc1ccc(O)cc13 (stereo not given in full),-8.73% (inactive),
CCCN1CCc2cccc3c2C1Cc1ccc(O)c(O)c1-3 (stereo not given),,2940 nM (active)
CC1Cc2cc3c(cc2C(c2ccc(N)cc2)=NN1)OCO3 (stereo not given),-2.17% (inactive),
COc1ccc2c3c1O[C@H]1C(=O)CC[C@@]4(O)C(C2)N(CC2CC2)CCC314 (stereo not given in full),3.89% (inactive),
C[C@@H]1O[C@@H](O[C@H]2C[C@@H](O)[C@]3(CO)[C@H]4[C@H](O)C[C@]5(C)[C@@H]([C@@H]6COC(=O)C6)CC[C@]5(O)[C@@H]4CC[C@]3(O)C2)[C@H](O)[C@H](O)[C@H]1O,3.35% (inactive),
C=CCN1CCc2cccc3c2C1Cc1ccc(O)c(O)c1-3 (stereo not given),-107% (inactive),
COc1cc(C[C@@H](C)N)c(OC)cc1I,-15.9% (inactive),
CCCN1CCc2cc(O)cc3c2C1Cc1ccc(O)c(O)c1-3 (stereo not given),,3290 nM (active)
C[C@]12CC[C@H](OS(=O)(=O)O)CC1=CCC1C2CC[C@]2(C)C(=O)CC[C@@H]12 (stereo not given in full),-0.333% (inactive),
C[C@]12CC[C@@H](O)CC1CCC1C2CC[C@]2(C)C(=O)CC[C@@H]12 (stereo not given in full),-23% (inactive),

Structure (SMILES),"activity change, negative = inhibition",Potency
COc1cc(C=C(C#N)C#N)cc(O)c1O,-20.5% (inactive),
NC(Cn1ccc(=O)[nH]c1=O)C(=O)O (stereo not given),28.8% (inactive),
CC(=O)O[C@H]1C[C@@H]2CCC3C(CC[C@@]4(C)[C@H]3C[C@H]([N+]3(C)CCCCC3)[C@@H]4OC(C)=O)[C@@]2(C)C[C@@H]1[N+]1(C)CCCCC1 (stereo not given in full),,13100 nM (active)
CCCN1CCC[C@@H]2Cc3n[nH]cc3C[C@H]21,17.8% (inactive),
CC12CCC3C(CCC4=C(O)C(=O)CCC43C)C1CCC2=O (stereo not given),-14.6% (inactive),
C[C@]12CC[C@H]3[C@@H](CCC4C[C@H](O)CC[C@@]43C)[C@@H]1CC[C@@H]2O (stereo not given in full),-20.7% (inactive),
CCNC(=O)[C@H]1O[C@@H](n2cnc3c(N)ncnc32)[C@H](O)[C@H]1O,-4.58% (inactive),
Nc1ncnc2c1ncn2[C@@H]1O[C@H](COP(=O)(O)CP(=O)(O)OP(=O)(O)O)[C@H](O)[C@H]1O,-20.1% (inactive),
CCN1C[C@]2(C)CC[C@H](O)[C@@]34[C@@H]5C[C@@H]6[C@@H](OC)C[C@@](O)(C5[C@H]6O)[C@@H](C[C@@H]23)[C@@H]14,5.95% (inactive),
O=C(O)C1C2CCC(O2)C1C(=O)O (stereo not given),6.3% (inactive),
CC(C)(O)C1C2OC(=O)C1[C@]1(O)C[C@H]3O[C@]34C(=O)O[C@H]2[C@]14C (stereo not given in full) (tested in a mixture with another compound),8.08% (inactive),
CCN(CC)C(=O)N[C@@H]1C[C@@H]2c3cccc4[nH]cc(c34)C[C@H]2N(C)C1,,1170 nM (active)
CCCN(CCC)[C@@H]1CCc2c(F)ccc(O)c2C1,,2620 nM (active)
C/C=C(/C)C(=O)O[C@H]1C(C)=C2C([C@@H]1OC(=O)CCCCCCC)[C@@](C)(OC(C)=O)C[C@@H](OC(=O)CCC)[C@@]1(O)[C@H]2OC(=O)[C@@]1(C)O (stereo not given in full),,4150 nM (active)
C[N+]1(C)C2CC(OC(=O)C(CO)c3ccccc3)CC1C1OC12 (stereo not given),,inactive
C[C@H]1OC[C@@H](C[N+](C)(C)C)O1,-38.5% (inactive),
S=C(S)N1CCCC1,,5860 nM (active)
C=CCN1CC[C@@]2(C)c3cc(O)ccc3CC1[C@@H]2C,1.22% (inactive),
CCCN(CCC)C(=O)Cc1c(-c2ccc(Cl)cc2)nc2c(Cl)cc(Cl)cn12,17.4% (inactive),
CCCCN1C2CCC1CC(OC(c1ccc(F)cc1)c1ccc(F)cc1)C2 (stereo not given),,1850 nM (active)
